The text below walks through data of PubChem BioAssay (NCATS).

Inconclusive results are not listed. Active and inactive are the calls of the source. Unless noted, the call rests on the fitted dose curve; in most records, active means well fitted curve in the direction sought with a large enough effect; inconclusive means small, poorly fitted or top-dose-only effect, or another doubt; inactive means no such curve, though single readings can be large; an effect the other way counts as inactive or inconclusive.

The nature of assay [1]: qHTS for Inhibitors of the Functional Ribonucleoprotein Complex (vRNP) of Lymphocytic Choriomeningitis Arenaviruses (LCMV): Viability assay - alamar blue signal for LCMV Primary Screen (AID 1347085; calls by dose curve; tested in HEK293 reporter line; further: nearly all actives have a fitted effect of over 80% in size; further: potency means the concentration at half of the fitted maximal effect).
Assay [2] addresses Nucleoprotein (Lymphocytic choriomeningitis virus (strain Armstrong)) (UniProt P09992). In words: qHTS for Inhibitors of the Functional Ribonucleoprotein Complex (vRNP) of Lymphocytic Choriomeningitis Arenaviruses (LCMV): LCMV Primary Screen - GLuc reporter signal (AID 1347086; calls by dose curve; further: nearly all actives have a fitted effect of over 70% in size; further: potency means the concentration at half of the fitted maximal effect).
A short description of assay [3]: qHTS of pediatric cancer cell lines to identify multiple opportunities for drug repurposing: Primary screen for TC32 cells (AID 1347089). Further: nearly all actives have a fitted effect of over 60% in size. Further: potency means the concentration at half of the fitted maximal effect. The essentials: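 Measured quantity: luminescence from CellTiter-Glo, reflecting metabolically active TC32 cells following 48 h of compound. Curves came straight from multi-point titrations, with 8 or 11 points in primary and 11 in confirmatory screening.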

The nature of assay [4]: qHTS of pediatric cancer cell lines to identify multiple opportunities for drug repurposing: Primary screen for SJ-GBM2 cells (AID 1347091). Further: potency means the concentration at half of the fitted maximal effect. The essentials:
(§1)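 Viability measured as metabolically active cells via CellTiter-Glo luminescence following 48 hours of compound exposure, 11-point dilutions in confirmatory testing. 500-1,000 cells/well plated 5 hours before dosing; controls were DMSO and 2.3 µM bortezomib.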

A short description of assay [5]: qHTS of pediatric cancer cell lines to identify multiple opportunities for drug repurposing: Primary screen for SK-N-MC cells (AID 1347093). Further: potency means the concentration at half of the fitted maximal effect. An outline of the steps:
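Metabolically active cells were quantified by ATP-dependent luminescence (CellTiter-Glo, 15 min at room temperature) following 48 h treatment. Cells had been plated at 500-1,000 per well and settled for 5 h beforehand.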

Assay [6] can be described thus: qHTS of pediatric cancer cell lines to identify multiple opportunities for drug repurposing: Primary screen for NB-EBc1 cells (AID 1347095). Further: potency means the concentration at half of the fitted maximal effect. An outline of the steps:
(§2)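 Luminescence from CellTiter-Glo served as readout of metabolically active cells after 48 h compound exposure. Titrations: MIPE 11-point, from 0.78 nM; NPC 8-point, from 0.59 nM (final). Concentration-response curves came straight from the primary screen.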

The nature of assay [7]: qHTS of pediatric cancer cell lines to identify multiple opportunities for drug repurposing: Primary screen for U-2 OS cells (AID 1347096). Further: nearly all actives have a fitted effect of over 50% in size. Further: potency means the concentration at half of the fitted maximal effect. The essentials: (§3)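 Viability after 48 h compound treatment at 37C, 500-1,000 cells/well, read as ATP luminescence with CellTiter-Glo. Primary screens used 11-point (MIPE, 0.78 nM-46 µM) or 8-point (NPC, 0.59 nM-46 µM) final concentrations; follow-up screens used 11-point dilutions.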

The nature of assay [8]: qHTS of pediatric cancer cell lines to identify multiple opportunities for drug repurposing: Primary screen for Saos-2 cells (AID 1347097). Further: nearly all actives have a fitted effect of over 40% in size. Further: potency means the concentration at half of the fitted maximal effect. The essentials: as §2
A short description of assay [9]: qHTS of pediatric cancer cell lines to identify multiple opportunities for drug repurposing: Primary screen for SK-N-SH cells (AID 1347098). Further: nearly all actives have a fitted effect of over 65% in size. Further: potency means the concentration at half of the fitted maximal effect. The essentials: (§4)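 Cells (500-1,000/well) rested 5 h, then received compounds for 48 h; metabolically active cells were measured by CellTiter-Glo luminescence. Final concentrations spanned up to 46 µM (MIPE, 11-point) or 0.59 nM-46 µM (NPC, 8-point) in primary screens, 11-point in follow-ups.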

Assay [10] in a line: qHTS of pediatric cancer cell lines to identify multiple opportunities for drug repurposing: Primary screen for LAN-5 cells (AID 1347100). Further: potency means the concentration at half of the fitted maximal effect. The essentials:
as §3

Assay [11] is described as follows: qHTS of pediatric cancer cell lines to identify multiple opportunities for drug repurposing: Primary screen for Rh18 cells (AID 1347102). Further: nearly all actives have a fitted effect of over 65% in size. An outline of the steps:
as §3

Assay [12] can be described thus: qHTS of pediatric cancer cell lines to identify multiple opportunities for drug repurposing: Primary screen for OHS-50 cells (AID 1347103). Further: nearly all actives have a fitted effect of over 40% in size. Further: potency means the concentration at half of the fitted maximal effect. The essentials:
as §4

Assay [13] in a line: qHTS of pediatric cancer cell lines to identify multiple opportunities for drug repurposing: Primary screen for control Hh wild type fibroblast cells (AID 1347106).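 Further: series mostly up to about 46 µM; a drop in luminescence marks cytotoxicity and a rise apparent proliferation; nearly all actives have a fitted effect of over 55% in size.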 The essentials:
as §3

Assay [14] is described as follows: qHTS of pediatric cancer cell lines to identify multiple opportunities for drug repurposing: Primary screen for NB1643 cells (AID 1347099). Further: nearly all actives have a fitted effect of over 50% in size. Further: potency means the concentration at half of the fitted maximal effect. The essentials: as §2
Assay [15] can be described thus: qHTS of pediatric cancer cell lines to identify multiple opportunities for drug repurposing: Primary screen for RD cells (AID 1347104). Further: nearly all actives have a fitted effect of over 55% in size. Further: potency means the concentration at half of the fitted maximal effect. An outline of the steps:
as §2

A short description of assay [16]: qHTS of pediatric cancer cell lines to identify multiple opportunities for drug repurposing: Primary screen for BT-37 cells (AID 1347094). Further: potency means the concentration at half of the fitted maximal effect. The essentials: as §2
Assay [17] can be described thus: qHTS of pediatric cancer cell lines to identify multiple opportunities for drug repurposing: Primary screen for BT-12 cells (AID 1347101). Further: nearly all actives have a fitted effect of over 25% in size. Further: potency means the concentration at half of the fitted maximal effect. An outline of the steps: as §4
Assay [18] can be described thus: qHTS of pediatric cancer cell lines to identify multiple opportunities for drug repurposing: Primary screen for DAOY cells (AID 1347090). Further: nearly all actives have a fitted effect of over 55% in size. Further: potency means the concentration at half of the fitted maximal effect. The essentials: as §1
Assay [19] is described as follows: qHTS of pediatric cancer cell lines to identify multiple opportunities for drug repurposing: Primary screen for A673 cells (AID 1347092). Further: nearly all actives have a fitted effect of over 45% in size. Further: potency means the concentration at half of the fitted maximal effect. The essentials: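 Cells are plated, rested 5 h, dosed by pintool, incubated 48 h, then lysed with CellTiter-Glo and read by luminescence. DMSO is the neutral control; bortezomib at 2.3 uM final is the positive control.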
Assay [20] is described as follows: qHTS of pediatric cancer cell lines to identify multiple opportunities for drug repurposing: Primary screen for MG 63 (6-TG R) cells (AID 1347105). Further: nearly all actives have a fitted effect of over 50% in size. Further: potency means the concentration at half of the fitted maximal effect. An outline of the steps:
as §2

Nucleoprotein (Lymphocytic choriomeningitis virus (strain Armstrong)), sequence (P09992 whole entry, looked up): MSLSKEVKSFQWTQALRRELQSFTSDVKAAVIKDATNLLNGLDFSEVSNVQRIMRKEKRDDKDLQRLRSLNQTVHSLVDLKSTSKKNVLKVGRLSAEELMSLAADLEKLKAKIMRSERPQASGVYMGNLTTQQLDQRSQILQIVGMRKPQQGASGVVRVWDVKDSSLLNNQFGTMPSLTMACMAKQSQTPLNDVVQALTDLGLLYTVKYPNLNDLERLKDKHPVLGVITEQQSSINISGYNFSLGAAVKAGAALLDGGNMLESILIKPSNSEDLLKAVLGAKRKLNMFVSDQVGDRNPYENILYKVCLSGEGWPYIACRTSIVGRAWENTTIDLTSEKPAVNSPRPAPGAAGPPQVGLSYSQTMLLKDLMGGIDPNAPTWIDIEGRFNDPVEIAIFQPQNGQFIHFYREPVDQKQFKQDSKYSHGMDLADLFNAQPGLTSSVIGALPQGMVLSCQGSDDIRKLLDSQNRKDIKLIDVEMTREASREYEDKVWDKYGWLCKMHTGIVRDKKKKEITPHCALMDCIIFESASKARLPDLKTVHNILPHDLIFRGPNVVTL

Turning to `CC(=Cc1csc(C)n1)[C@@H]1C[C@H]2O[C@@H]2CCC[C@H](C)[C@@H](O)[C@@H](C)C(=O)C(C)(C)[C@@H](O)CC(=O)O1`, the Potency entry in assay [1], in [2], in [7], in assay [9], in [11] and in assay [13] was “inactive” in each case. Also, the Potency in assay [3] is 0.0012 µM (active); in [4] it was 0.001 µM (active); in [5], 0.001 µM (active); in assay [6], 0.001 µM (active); in assay [8], 0.001 µM (active); in assay [10], 0.001 µM (active). Also, the Potency in assay [12] is 0.001 µM (active).

Take `CCNC(=O)CC1N=C(c2ccc(Cl)cc2)c2cc(OC)ccc2-n2c(C)nnc21` (centres undefined): the Potency in assay [1] was 1.53 µM (active); in [2], 2.43 µM (active); in [5] it was 2.96 µM (active); in [6] it was 20.9 µM (active); in assay [9], 15.2 µM (active); in assay [14], 14.8 µM (active). For the same compound, the Potency in [10] was 10.5 µM (active); in assay [12], 21.7 µM (active); in assay [15] it was 5.9 µM (active). The Potency result in assay [3], in assay [7] and in assay [13] was “inactive” each time.

As to `CC(C)[C@]12O[C@@H]1[C@@H]1O[C@]13[C@]1(O[C@H]1C[C@@H]1C4=C(CC[C@@]13C)C(=O)OC4)[C@H]2O`, the Potency entry in assay [1], in [2], in [14], in [10] and in assay [13] was “inactive” in each case. For the same compound, the Potency is 0.001 µM (active) in [4]; 0.001 µM (active) in assay [5]; 0.001 µM (active) in [16]; 0.001 µM (active) in assay [6]; 0.001 µM (active) in assay [7]; 1.66 µM (active) in assay [8]. For the same compound, the Potency in assay [17], in assay [12] and in [15] was 0.001 µM (active) each time.

On to `C[C@]12Cc3cn[nH]c3C[C@@H]1CC[C@@H]1[C@H]2CC[C@@]2(C)[C@H]1CC[C@]2(C)O`, for which the Potency result in assay [1], in assay [2], in [3], in assay [18], in assay [7] and in assay [8] was “inactive” each time. The Potency entry in [9], in [14], in assay [10], in [17], in assay [11] and in [15] was “inactive” each time. Also, the Potency result in assay [20] and in assay [13] was “inactive” in each case. Also, the results for the Potency in assay [19] and in assay [5] were 14.8 µM (active) and 0.469 µM (active), respectively.

On to `ClC1=C(Cl)[C@]2(Cl)[C@@H]3[C@@H]4C[C@@H]([C@H]5O[C@@H]45)[C@@H]3[C@@]1(Cl)C2(Cl)Cl`, for which the Potency entry in [1], in [2], in [3], in assay [7] and in assay [13] was “inactive” throughout. Further, the Potency is 38.6 µM (active) in assay [18], 19.3 µM (active) in [5] and 38.6 µM (active) in assay [8].

Regarding `O=S(=O)(c1ccc(Cl)cc1)c1ccc(Cl)cc1`, the Potency result in assay [1], in assay [2], in assay [3], in assay [18], in assay [19] and in [7] was “inactive” in each case. The Potency result in [10], in assay [11], in assay [15], in [20] and in assay [13] was “inactive” in each case.

With `O=C(NCC1CCOCC1)c1cnc(Nc2ccc(Cl)cc2Cl)nc1C(F)(F)F`, the Potency entry in [1], in assay [2], in assay [3], in assay [7], in [11] and in [13] was “inactive” in each case. Besides, the Potency is 18.7 µM (active) in assay [18]; 3.32 µM (active) in [5]; 6.07 µM (active) in [9]; 9.35 µM (active) in assay [14]; 29.6 µM (active) in assay [20].

Turning to `CCCCCCCCc1ccc(O)cc1`, the Potency result in assay [1], in assay [2], in assay [18], in assay [7], in [14] and in assay [11] was “inactive” in each case. In addition, the Potency result in assay [15], in assay [20] and in [13] was “inactive” throughout. For the same compound, the Potency in [8] was 39 µM (active); in [12], 25.4 µM (active).

Take `CCc1c(C(=O)C(N)=O)c2c(OCC(=O)O)cccc2n1Cc1ccccc1`: the Potency entry in [1], in assay [2], in [3], in [4], in assay [16] and in [6] was “inactive” throughout. The Potency result in assay [7], in [8], in [9], in [14], in assay [10] and in [17] was “inactive” in each case. In addition, the Potency entry in [11], in assay [12] and in assay [13] was “inactive” each time.

Regarding `N=c1c2c(-c3ccccc3)c(-c3ccccc3)n(Cc3ccccc3)c2ncn1C1CCC(O)CC1` (centres undefined), the Potency in assay [1] was 0.544 µM (active); in assay [2] it was 1.72 µM (active); in assay [4], 18.7 µM (active); in assay [19] it was 18.7 µM (active); in assay [5] it was 16.6 µM (active); in assay [16], 0.968 µM (active). Moreover, the Potency in assay [6] is 0.59 µM (active); in [8], 23.5 µM (active); in [14], 4.69 µM (active); in [10], 1.05 µM (active); in assay [17], 6.85 µM (active). The Potency result in assay [18] and in assay [13] was “inactive” in each case.
